From the supplement of paper PMC10849652
About 7,900 targets were measured; listed, in parts, are those with a hit and a random draw of the rest. About 0.6% of all pairs of compound and target were hits.

Assays:
Assay in all cases: log2 fold change, soluble protein after heating vs DMSO (PISA); higher = thermal stabilisation; K562 cells, 10 uM, 30 min; active = over 0.2 and 3.5 SD of the protein, either way, in both replicates (recomputed)
[1] = target: ZNF217 (UniProt O75362)
In short: (§1)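 Values are thermal stability changes relative to control samples and are taken from duplicates. They are stated as log2 fold changes. Before quantification by TMTpro 16plex LC-MS/MS with equalised channel sums, K562 cells at 2×10^6 cells/mL were treated with 10 μM compound for 30 min, heated in aliquots for 3 min across 48°C-58°C, pooled, extracted in PBS with 0.5% NP-40 at 4°C, and centrifuged at 21,000xg for 90 min to give the soluble supernatant.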

[2] = target: ZNF239 (UniProt Q16600)
In short: as §1

[3] = target: ZNF277 (UniProt Q9NRM2)
In short: as §1

[4] = target: ZNF511 isoform 1 (UniProt Q8NB15)
In short: as §1

[5] = target: ZNF579 (UniProt Q8NAF0)
In short: as §1

[6] = target: ZNF580 (UniProt Q9UK33)
In short: as §1

[7] = target: ZNF609 (UniProt O15014)
In short: as §1

[8] = target: ZNF622 (UniProt Q969S3)
In short: as §1

[9] = target: ZRANB2 (UniProt O95218)
In short: as §1

[10] = target: ZNF512 (UniProt Q96ME7)
In short: as §1

Measured: log2 fold change

Chain of ZNF511 isoform 1 (Q8NB15 whole entry, looked up, canonical isoform): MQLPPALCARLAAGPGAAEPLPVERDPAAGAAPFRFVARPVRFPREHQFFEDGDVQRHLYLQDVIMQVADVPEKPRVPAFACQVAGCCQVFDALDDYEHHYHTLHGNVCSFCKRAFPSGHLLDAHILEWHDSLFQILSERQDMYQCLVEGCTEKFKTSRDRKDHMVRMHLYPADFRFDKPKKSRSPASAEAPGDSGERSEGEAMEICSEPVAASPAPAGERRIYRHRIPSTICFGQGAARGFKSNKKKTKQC
Chain of ZRANB2 (O95218 whole entry, looked up): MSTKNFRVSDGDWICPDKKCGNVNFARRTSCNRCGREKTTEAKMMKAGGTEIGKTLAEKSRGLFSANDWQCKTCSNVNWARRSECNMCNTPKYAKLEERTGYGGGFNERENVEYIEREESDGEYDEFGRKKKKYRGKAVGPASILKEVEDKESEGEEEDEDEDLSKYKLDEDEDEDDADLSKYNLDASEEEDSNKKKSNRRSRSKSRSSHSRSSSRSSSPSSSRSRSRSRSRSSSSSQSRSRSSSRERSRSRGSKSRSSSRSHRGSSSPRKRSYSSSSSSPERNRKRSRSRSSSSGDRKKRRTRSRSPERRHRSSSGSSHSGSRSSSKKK
Chain of ZNF622 (Q969S3 whole entry, looked up): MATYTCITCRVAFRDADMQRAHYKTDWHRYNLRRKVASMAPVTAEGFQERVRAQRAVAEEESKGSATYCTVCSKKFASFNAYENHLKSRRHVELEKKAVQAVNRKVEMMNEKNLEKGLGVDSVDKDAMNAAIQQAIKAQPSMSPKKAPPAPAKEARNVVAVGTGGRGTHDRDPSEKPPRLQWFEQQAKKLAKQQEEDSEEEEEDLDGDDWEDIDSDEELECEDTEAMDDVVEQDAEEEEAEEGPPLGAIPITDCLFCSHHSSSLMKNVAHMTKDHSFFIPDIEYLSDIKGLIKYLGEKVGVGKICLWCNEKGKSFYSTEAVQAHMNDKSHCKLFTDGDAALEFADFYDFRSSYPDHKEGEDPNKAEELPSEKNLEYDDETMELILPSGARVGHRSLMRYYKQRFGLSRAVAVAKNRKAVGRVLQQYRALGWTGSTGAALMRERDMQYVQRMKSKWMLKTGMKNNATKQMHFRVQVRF
Chain of ZNF512 (Q96ME7 whole entry, looked up): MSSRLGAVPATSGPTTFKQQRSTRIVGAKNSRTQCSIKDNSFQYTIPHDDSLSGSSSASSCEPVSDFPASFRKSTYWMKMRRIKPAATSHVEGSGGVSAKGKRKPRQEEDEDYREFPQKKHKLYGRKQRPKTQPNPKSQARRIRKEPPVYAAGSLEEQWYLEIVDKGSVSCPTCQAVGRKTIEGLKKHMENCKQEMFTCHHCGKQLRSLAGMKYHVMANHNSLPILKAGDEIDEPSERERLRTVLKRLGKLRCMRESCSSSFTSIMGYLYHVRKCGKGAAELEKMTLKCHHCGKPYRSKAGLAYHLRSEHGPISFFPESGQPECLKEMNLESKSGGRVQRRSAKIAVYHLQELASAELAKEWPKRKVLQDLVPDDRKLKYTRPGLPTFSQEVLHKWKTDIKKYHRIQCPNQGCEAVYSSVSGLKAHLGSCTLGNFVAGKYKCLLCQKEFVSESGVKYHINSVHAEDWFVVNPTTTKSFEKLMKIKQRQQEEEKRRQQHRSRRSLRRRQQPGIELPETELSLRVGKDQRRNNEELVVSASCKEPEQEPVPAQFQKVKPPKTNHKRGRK
Chain of ZNF609 (O15014 whole entry, looked up): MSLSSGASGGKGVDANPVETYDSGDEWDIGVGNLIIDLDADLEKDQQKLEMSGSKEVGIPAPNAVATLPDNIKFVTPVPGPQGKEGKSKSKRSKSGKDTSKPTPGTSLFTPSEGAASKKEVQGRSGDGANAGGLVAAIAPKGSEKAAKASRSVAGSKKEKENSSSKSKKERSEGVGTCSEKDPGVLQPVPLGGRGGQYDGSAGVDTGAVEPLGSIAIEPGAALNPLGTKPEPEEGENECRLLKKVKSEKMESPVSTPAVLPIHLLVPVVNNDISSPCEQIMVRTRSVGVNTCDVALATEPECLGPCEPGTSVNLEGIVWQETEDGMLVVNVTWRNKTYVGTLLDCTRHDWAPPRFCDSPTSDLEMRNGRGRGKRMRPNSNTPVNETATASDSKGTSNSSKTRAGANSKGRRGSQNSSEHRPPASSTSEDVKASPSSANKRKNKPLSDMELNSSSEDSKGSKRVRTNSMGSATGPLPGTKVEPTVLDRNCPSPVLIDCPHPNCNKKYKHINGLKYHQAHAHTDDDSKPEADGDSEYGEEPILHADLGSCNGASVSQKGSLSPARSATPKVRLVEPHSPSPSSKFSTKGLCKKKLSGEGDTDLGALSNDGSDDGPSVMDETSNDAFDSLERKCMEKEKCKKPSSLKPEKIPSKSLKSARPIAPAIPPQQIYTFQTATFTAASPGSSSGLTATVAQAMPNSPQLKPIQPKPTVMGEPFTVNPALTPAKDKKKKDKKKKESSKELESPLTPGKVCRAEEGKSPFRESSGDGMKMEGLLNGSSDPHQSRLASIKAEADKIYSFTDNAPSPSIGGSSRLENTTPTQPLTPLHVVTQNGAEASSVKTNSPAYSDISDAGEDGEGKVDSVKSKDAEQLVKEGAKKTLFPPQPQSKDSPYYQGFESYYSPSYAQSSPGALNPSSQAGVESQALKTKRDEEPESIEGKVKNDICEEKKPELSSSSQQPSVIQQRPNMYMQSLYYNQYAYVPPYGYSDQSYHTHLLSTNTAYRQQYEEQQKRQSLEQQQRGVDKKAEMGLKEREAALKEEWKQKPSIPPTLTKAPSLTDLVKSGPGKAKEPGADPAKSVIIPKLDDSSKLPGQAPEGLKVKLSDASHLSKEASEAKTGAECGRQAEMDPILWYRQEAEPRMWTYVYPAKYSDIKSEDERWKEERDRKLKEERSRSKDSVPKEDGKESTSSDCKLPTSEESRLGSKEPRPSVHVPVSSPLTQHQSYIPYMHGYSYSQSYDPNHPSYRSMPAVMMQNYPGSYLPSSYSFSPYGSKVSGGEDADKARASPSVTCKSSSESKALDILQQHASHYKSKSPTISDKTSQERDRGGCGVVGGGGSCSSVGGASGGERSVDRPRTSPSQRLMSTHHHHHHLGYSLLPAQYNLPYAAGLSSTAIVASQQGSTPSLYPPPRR
Chain of ZNF580 (Q9UK33 whole entry, looked up): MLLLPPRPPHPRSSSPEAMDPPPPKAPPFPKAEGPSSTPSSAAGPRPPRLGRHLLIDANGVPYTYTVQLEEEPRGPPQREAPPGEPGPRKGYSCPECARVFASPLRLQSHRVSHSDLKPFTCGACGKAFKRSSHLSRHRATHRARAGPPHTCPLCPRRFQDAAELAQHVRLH
Chain of ZNF239 (Q16600 whole entry, looked up): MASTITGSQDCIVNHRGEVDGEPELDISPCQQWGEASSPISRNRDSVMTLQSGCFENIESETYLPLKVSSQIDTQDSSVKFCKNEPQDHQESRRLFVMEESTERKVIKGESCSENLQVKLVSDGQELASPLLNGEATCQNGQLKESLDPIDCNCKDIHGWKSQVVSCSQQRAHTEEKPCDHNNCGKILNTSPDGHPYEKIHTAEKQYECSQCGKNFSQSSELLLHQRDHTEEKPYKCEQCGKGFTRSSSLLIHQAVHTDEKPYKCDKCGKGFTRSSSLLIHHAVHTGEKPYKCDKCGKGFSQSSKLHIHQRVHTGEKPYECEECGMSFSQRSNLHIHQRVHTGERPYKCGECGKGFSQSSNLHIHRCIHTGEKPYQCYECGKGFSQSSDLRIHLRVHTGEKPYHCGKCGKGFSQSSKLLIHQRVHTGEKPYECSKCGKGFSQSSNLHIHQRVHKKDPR
Chain of ZNF217 (O75362 whole entry, looked up): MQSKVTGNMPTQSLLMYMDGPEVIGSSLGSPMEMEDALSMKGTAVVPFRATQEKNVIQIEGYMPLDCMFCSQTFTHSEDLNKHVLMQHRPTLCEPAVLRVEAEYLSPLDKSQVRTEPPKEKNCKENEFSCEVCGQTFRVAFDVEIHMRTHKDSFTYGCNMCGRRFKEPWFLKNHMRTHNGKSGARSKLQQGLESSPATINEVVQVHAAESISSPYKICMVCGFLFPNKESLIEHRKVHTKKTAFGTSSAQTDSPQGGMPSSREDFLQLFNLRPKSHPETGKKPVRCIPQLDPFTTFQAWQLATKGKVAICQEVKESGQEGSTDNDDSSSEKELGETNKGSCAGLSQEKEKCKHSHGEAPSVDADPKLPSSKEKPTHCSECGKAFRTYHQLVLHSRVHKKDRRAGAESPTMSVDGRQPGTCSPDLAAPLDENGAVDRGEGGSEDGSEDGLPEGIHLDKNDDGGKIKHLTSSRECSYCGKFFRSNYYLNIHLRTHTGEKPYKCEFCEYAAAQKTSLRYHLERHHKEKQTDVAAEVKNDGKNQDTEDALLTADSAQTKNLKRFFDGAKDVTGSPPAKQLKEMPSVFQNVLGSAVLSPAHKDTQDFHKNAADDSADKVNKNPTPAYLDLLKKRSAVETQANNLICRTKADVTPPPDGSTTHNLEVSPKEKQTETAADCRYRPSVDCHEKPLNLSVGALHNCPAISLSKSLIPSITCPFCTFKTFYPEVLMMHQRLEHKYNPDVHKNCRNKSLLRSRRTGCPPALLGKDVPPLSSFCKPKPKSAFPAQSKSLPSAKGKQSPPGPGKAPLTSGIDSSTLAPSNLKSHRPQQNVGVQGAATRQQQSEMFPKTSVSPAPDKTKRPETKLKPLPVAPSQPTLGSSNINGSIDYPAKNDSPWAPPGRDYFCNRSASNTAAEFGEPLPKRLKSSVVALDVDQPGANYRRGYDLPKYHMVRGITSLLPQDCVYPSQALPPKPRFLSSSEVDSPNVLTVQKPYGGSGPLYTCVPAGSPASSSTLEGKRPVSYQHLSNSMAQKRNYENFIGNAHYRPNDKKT

CS(=O)(=O)CCNCc1ccc(-c2ccc3ncnc(Nc4ccc(OCc5cccc(F)c5)c(Cl)c4)c3c2)o1 [lapatinib]
inactive: [1] 0.018 | [2] -0.095 | [3] 0 | [4] -0.085 | [5] 0.05 | [6] -0.025 | [7] 0.09 | [8] 0 | [9] 0.018

Cc1ccc(Sc2cncc3sc(C(N)=O)cc23)cc1
inactive: [1] -0.107 | [2] 0.019 | [3] -0.032 | [4] 0.018 | [5] -0.07 | [6] 0.16 | [7] -0.045 | [8] -0.022 | [9] -0.04

CN(C)CC(=O)Nc1ccc2[nH]c(=O)c3ccccc3c2c1
inactive: [1] 0.06 | [2] -0.1 | [3] -0.003 | [4] 0.068 | [5] -0.026 | [6] 0.046 | [7] 0.047 | [8] -0.024 | [9] -0.048

O=C1NC(=O)/C(=C\c2ccc3nccnc3c2)S1
inactive: [1] 0.007 | [2] 0.065 | [3] -0.108 | [4] 0.017 | [5] -0.07 | [7] -0.006 | [8] -0.004 | [9] 0.051

CNC(=O)c1ccccc1Nc1nc(Nc2ccc(N3CCOCC3)cc2OC)ncc1Cl
inactive: [1] -0.029 | [2] -0.055 | [3] 0.009 | [10] 0.151 | [5] -0.019 | [7] -0.057 | [8] 0.045 | [9] 0.002

Cn1cc(-c2ccc3nnc(C(F)(F)c4ccc5ncccc5c4)n3n2)cn1
inactive: [1] -0.01 | [2] -0.102 | [3] -0.064 | [4] -0.132 | [5] 0.002 | [7] -0.286 | [8] 0.024 | [9] 0.036

CCN(CC)Cc1ccc2cc(COC(=O)Nc3ccc(C(=O)NO)cc3)ccc2c1 [givinostat]
inactive: [1] 0.037 | [2] -0.226 | [3] 0.199 | [10] 0.112 | [5] 0.042 | [7] 0.063 | [8] -0.004 | [9] -0.029

CCCS(=O)(=O)Nc1ccc(F)c(C(=O)c2c[nH]c3ncc(Cl)cc23)c1F
active: [1] 0.688
inactive: [2] -0.02 | [3] 0.028 | [4] 0.014 | [5] -0.085 | [6] 0.069 | [7] 0.036 | [8] 0.023 | [9] -0.02

CON(C)C(=O)N1N=C(c2cc(F)ccc2F)S[C@@]1(CCCN)c1ccccc1 [filanesib]
inactive: [1] -0.045 | [2] 0.051 | [4] 0.019 | [5] 0.181 | [6] 0.152 | [7] 0.049 | [8] -0.101 | [9] 0

CS(=O)(=O)c1ccc(-c2cnc(N)c(C(=O)Nc3ccccc3)n2)cc1
inactive: [1] -0.037 | [2] -0.06 | [4] -0.022 | [5] 0.019 | [6] -0.231 | [7] 0.021 | [8] 0.066 | [9] -0.013

c1cn2cc(-c3ccc4cn[nH]c4c3)nc(Nc3ccc(N4CCOCC4)cc3)c2n1 [entospletinib]
inactive: [1] 0.011 | [3] 0.031 | [4] 0.1 | [5] -0.14 | [6] 0.004 | [7] -0.111 | [8] 0.021 | [9] 0.037

CN1CCN(c2nc(C3=C(c4c[nH]c5ccccc45)C(=O)NC3=O)c3ccccc3n2)CC1 [sotrastaurin]
inactive: [1] -0.019 | [2] 0.144 | [4] 0.001 | [5] 0.014 | [6] 0.039 | [7] 0.016 | [8] 0.018 | [9] -0.027

C[C@@H](Oc1cc(-c2cnn(C3CCNCC3)c2)cnc1N)c1c(Cl)ccc(F)c1Cl [crizotinib]
inactive: [1] -0.121 | [2] -0.124 | [3] -0.181 | [5] 0.112 | [6] 0.164 | [7] -0.113 | [8] -0.029 | [9] 0.014

Cc1cccc(-c2[nH]c(C(C)(C)C)nc2-c2ccc3nccnc3c2)n1
inactive: [1] 0.01 | [2] 0.013 | [3] -0.107 | [5] -0.073 | [6] -0.183 | [7] 0.014 | [8] 0.008 | [9] -0.05

NC(=O)Nc1cc(-c2cccc(F)c2)sc1C(=O)N[C@H]1CCCNC1
inactive: [1] 0.016 | [2] 0.015 | [4] 0.007 | [5] -0.008 | [6] 0.123 | [7] 0.061 | [8] -0.028 | [9] 0.076

c1cc(OCCN2CCCCC2)cc(-c2n[nH]c3ccc(-c4nnc[nH]4)cc23)c1
inactive: [1] -0.096 | [3] -0.275 | [4] -0.043 | [5] 0.078 | [6] -0.083 | [7] -0.003 | [8] 0.092 | [9] 0.021

Nc1ccccc1NC(=O)c1ccc(CNC(=O)OCc2cccnc2)cc1 [entinostat]
inactive: [1] 0.075 | [2] -0.023 | [4] -0.078 | [5] -0.036 | [6] 0 | [7] -0.061 | [8] -0.007 | [9] -0.024

Cn1c2cc(S(C)=O)sc2c2cnn(Cc3cccc(N)c3)c(=O)c21 (stereo not given)
inactive: [1] 0.237 | [2] 0.34 | [3] 0.084 | [5] 0.008 | [6] 0.259 | [7] 0.021 | [8] -0.061 | [9] -0.006

COc1ccc(Cn2ccc3ccc(C(=O)NO)cc32)cc1
inactive: [1] -0.024 | [2] -0.178 | [3] -0.073 | [5] 0.056 | [6] -0.134 | [7] -0.034 | [8] -0.033 | [9] -0.022

NC(=O)c1ccc2nc(-c3ccc(Oc4ccc(Cl)cc4)cc3)[nH]c2c1
inactive: [1] 0.015 | [2] 0.248 | [3] -0.104 | [10] -0.014 | [5] 0.042 | [7] 0.029 | [8] 0.007 | [9] -0.015

Cc1nc(Nc2ncc(C(=O)Nc3c(C)cccc3Cl)s2)cc(N2CCN(CCO)CC2)n1 [dasatinib]
inactive: [1] -0.136 | [2] -0.074 | [3] 0.019 | [5] -0.148 | [6] -0.085 | [7] 0 | [8] 0.012 | [9] 0.078

CC[C@@H]1C(=O)N(C)c2cnc(Nc3ccc(C(=O)NC4CCN(C)CC4)cc3OC)nc2N1C1CCCC1
inactive: [1] 0.029 | [3] 0.328 | [4] -0.041 | [5] -0.017 | [6] 0.037 | [7] 0.047 | [8] 0.069 | [9] 0.022

Cc1cc(SCc2sc(-c3ccc(C(F)(F)F)cc3)nc2C)ccc1OCC(=O)O
inactive: [1] 0.112 | [2] -0.172 | [3] 0.152 | [5] -0.009 | [6] -0.301 | [7] -0.134 | [8] -0.009 | [9] -0.086

CN1CCN(CCOc2cc(OC3CCOCC3)c3c(Nc4c(Cl)ccc5c4OCO5)ncnc3c2)CC1 [saracatinib]
inactive: [1] -0.083 | [2] 0.052 | [3] -0.276 | [5] -0.025 | [6] 0.108 | [7] 0.047 | [8] -0.005 | [9] 0.044

Cc1cc(Nc2cc(CN3CCOCC3)c3nc(C)c(Cc4ccc(Cl)cc4F)n3n2)n[nH]1 [gandotinib]
inactive: [1] -0.098 | [2] -0.267 | [3] 0.041 | [5] 0.036 | [6] 0.041 | [7] -0.073 | [8] 0.075 | [9] 0.064

Cc1ccc(NC(=O)c2cccc(C(C)(C)C#N)c2)cc1Nc1ccc2ncn(C)c(=O)c2c1
inactive: [1] 0.075 | [2] -0.002 | [4] -0.026 | [5] 0.043 | [6] -0.174 | [7] -0.046 | [8] 0.048 | [9] 0.034

O=C(CCCCCCC(=O)Nc1ccccc1)NO [vorinostat]
inactive: [1] 0.056 | [2] 0.275 | [3] -0.022 | [5] -0.032 | [6] -0.064 | [7] -0.128 | [8] -0.049 | [9] -0.03
